Compounds with a hit are over-represented: about 4.1% of the library has one in this group of screens.
Peg3 promoter: reduces Peg3 promoter-driven luciferase expression in HeLa. AID 588405. 360,000 compounds, 1.7% hits. HeLa PEG-Prom luciferase reporter, luminescence, overnight. inhibition, % at 20 µM;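 active = inhibition of at least 50% at 20 µM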
Shn3 inh set2: inhibitors of Schnurri-3 3'UTR reporter in osteoblasts; AID 588674; 360,000 compounds, 0.52% hits; inhibition, % at 12.5 µM; Clone20 osteoblast Shn3 3'UTR firefly luciferase, 24 h;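 active = mean inhibition of at least 75% with every replicate also reaching 75%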;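 also: 0% = median of neutral control wells and 100% = pilot-screen positive control compound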
MITF TRPM1 inh: MITF TRPM1 promoter inhibition in SK-MEL-5 cells; SK-MEL-5 TRPM1 promoter luciferase, 24 h; inhibition, % at 12.5 µM; 330,000 compounds, 0.83% hits;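 active = mean inhibition across replicates of 60% or more, whatever share of single replicates reaches that level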
TWEAK Fn14 block: blocks TWEAK-Fn14 interaction in a reporter cell assay; 360,000 compounds, 2% hits; TWEAK-stimulated Fn14 reporter cells, luciferase luminescence, 8 h; AID 1159606; inhibition, % at 10 µM; in the data active = inhibition above about 50%
TROY signal inh: blocks TROY-dependent signaling in reporter cells. inhibition, % at 10 µM. 360,000 compounds, 0.98% hits. Q293 LMP1-TROYcd NF-kB luciferase reporter, 4 h. AID 1347056;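 active = compounds whose plate-normalised and pattern-corrected inhibition of the luciferase reporter signal at the single screening dose is 50% or more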
LMP1 NFkB inh: inhibitors of Epstein-Barr LMP1-induced NF-kappaB reporter. 350,000 compounds, 0.69% hits. AID 504558. inhibition, % at 12.5 µM. LMP1-induced NF-kappaB luciferase reporter cells, luminescence; in the data active = inhibition above about 41%;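 also: 0% = neutral control wells and 100% = reference inhibitor control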
Numbers without * were called inactive; . = not tested or not shown.

SMILES | Peg3 promoter | Shn3 inh set2 | MITF TRPM1 inh | TWEAK Fn14 block | TROY signal inh | LMP1 NFkB inh
O=C(NCCc1c[nH]c2ccccc12)OCCCCOC(=O)NCCc1c[nH]c2ccccc12 | 24 | 51 | 9 | 74* | 71* | -6
S=C(NCC1CCCO1)NC1CCCC1 (stereo unspecified) | 16 | -20 | -1 | 12 | -8 | -3
Cc1cc(C)c(S(=O)(=O)N2CCN(C(=O)CCOc3ccccc3C)CC2)c(C)c1 | 21 | 9 | . | -34 | 25 | 64*
CCOc1ccc(N(CC(=O)N2CCCCC2)S(=O)(=O)c2ccc(Cl)cc2)cc1 | 17 | -6 | 7 | -1 | 5 | -1
COc1cc(OC)cc(-c2nc3ccccc3c(=O)n2OC(=O)c2ccccc2C)c1 | 53* | 3 | -3 | 43 | 21 | 23
Cc1ccc(S(=O)(=O)NCc2c(Cl)cccc2Oc2ccccc2)cc1 | 12 | 9 | -2 | -23 | 1 | 3
CC1=NN(c2ccc(Cl)cc2)C(=O)C1C(c1cccc(O)c1)c1c(C)[nH]n(-c2ccc(Cl)cc2)c1=O (stereo unspecified) | 25 | 16 | 8 | 50* | 40 | -27
Cc1nc2ccc(NC(=O)N3CCCCC3)cc2nc1C | -179 | -24 | -2 | 21 | 50* | 12
Cc1ccc(C)c(NC(=S)NC(NC(=O)Cc2cccc3ccccc23)C(Cl)(Cl)Cl)c1 (stereo unspecified) | 94* | 55 | 77* | 33 | 25 | -73
CC(C)[C@H](NC(N)=O)C(=O)NNC(=O)COc1cccc(C(F)(F)F)c1 | 8 | 5 | 8 | -2 | 13 | 5
O=C1CCCN1CC(=O)N1CCCC(Nc2cccc(F)c2)C1 (stereo unspecified) | -2 | 2 | 13 | 11 | -1 | 34
C=CCOc1c(CNc2cccc(C(=O)O)c2)cccc1OC | -188 | -76 | -50 | 54* | 9 | -31
COc1ccc(N2C(=O)C3CC(C)=C(C)CC3C2=O)c(OC)c1 (stereo unspecified) | -8 | 24 | 13 | 8 | 10 | -2
Oc1cc(Nc2ccccc2)cc2cccnc12 | 15 | 94* | 56 | 1 | 9 | -2
CC(NC1=CC(=O)c2cccnc2C1=O)C(O)c1ccccc1 (stereo unspecified) | 28 | -12 | 110* | 16 | 7 | 3
COc1ccc(Cl)cc1NC(=O)CN(C)CC(=O)NCc1cccs1 | 3 | -7 | . | -13 | -16 | -4
O=C(Nc1ccc(Cc2ccncc2)cc1)C1CCC(N2C(=O)C3C4C=CC(C5CC45)C3C2=O)CC1 (stereo unspecified) | 40 | 75 | 40 | 47 | 53* | -13
CC(=O)Nc1c(Cl)cc(Cl)c2c1Cc1cc(Cl)ccc1-2 | 5 | -69 | 7 | -12 | 4 | -17
CCn1cnc2cc(NCc3ccc(C)cc3)ccc21 | -329 | -123 | -113 | -11 | -66 | -30
C#CCOCCOCCOCCNc1nc(N2CCN(C(=O)CCCCCCCCCCNC(=O)[C@@H](CCC(=O)O)n3cc(CCCCCN)nn3)CC2)nc(N2CCN(C(=O)CCCCCCCCCCNC(=O)[C@H]([C@@H](C)CC)n3cc(CCCCCN)nn3)CC2)n1 | -40 | 3 | -7 | -62 | -9 | 5
Cc1nn(S(=O)(=O)c2cccs2)c(C)c1Sc1ccc([N+](=O)[O-])cc1 | 22 | 22 | 11 | 50* | 35 | 10
Cc1ccc(N(CCC#N)C(=O)COC(=O)C2CCN(S(=O)(=O)c3ccc(C)c(C)c3)CC2)cc1 | 3 | -2 | 1 | -17 | -8 | -4
COc1ccc(Cc2nnc(NC(=O)c3ccccc3C)s2)cc1 | 8 | 2 | -4 | -23 | -5 | 3
CN(C)C(=O)C#Cc1ccccc1 | 7 | 3 | -3 | -6 | -21 | -9
COc1ccccc1C(=O)NCCC(=O)NCCC12CC3CC(CC(C3)C1)C2 | 13 | -1 | -7 | -9 | 7 | -5
Cc1nnc(NC(=O)CCC(=O)NC2CCCCCCC2)s1 | -16 | -5 | -3 | -1 | -19 | 7
O=S(=O)(c1ccc(NC(=S)NCCC(c2ccccc2)c2ccccc2)cc1)N1CCOCC1 | 47 | 50 | 29 | 56* | 39 | -7
O=C(NCCc1cnc[nH]1)c1ccc(-c2ccccc2)cc1 | -134 | -7 | -14 | -5 | -52 | 2
O=C(COC(=O)C12CC3CC(CC(O)(C3)C1)C2)Nc1ccc(Br)cc1F | -234 | -61 | -128 | 33 | 58* | -31

From PubChem BioAssay
